Bioassay records (PubChem BioAssay)
Anthrax LT inh = qHTS Assay for Anthrax Lethal Toxin Internalization; Cells, anthrax lethal toxin internalization, FRET ratio (460/530); Potency, µM (highest dose often 40 µM), usual class: inhibitors; 70,000 tested, 0.67% active; AID 912, 2007; also: nearly all actives have a fitted effect of over 50% in size
AmpC inh no det = Promiscuous and Specific Inhibitors of AmpC Beta-Lactamase (assay without detergent). P00811. AmpC nitrocefin hydrolysis, absorbance 480 nm, no detergent. Potency, µM (series often up to 28.7 µM). 71,000 tested, 1.8% active. AID 585, 2007
Target sequence (P00811 whole entry, looked up): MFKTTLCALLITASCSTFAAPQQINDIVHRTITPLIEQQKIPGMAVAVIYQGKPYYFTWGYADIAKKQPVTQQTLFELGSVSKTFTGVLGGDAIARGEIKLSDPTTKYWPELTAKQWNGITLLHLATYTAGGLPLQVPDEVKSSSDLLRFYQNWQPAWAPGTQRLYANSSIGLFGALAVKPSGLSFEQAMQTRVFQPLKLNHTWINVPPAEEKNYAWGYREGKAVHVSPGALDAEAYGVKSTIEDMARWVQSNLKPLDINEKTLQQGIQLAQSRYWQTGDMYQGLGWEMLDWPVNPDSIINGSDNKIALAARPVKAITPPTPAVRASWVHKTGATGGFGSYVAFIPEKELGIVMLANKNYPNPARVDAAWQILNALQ
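AmpC, 20 mM phosphate pH 7.0; 15 min cpd preinc, RT; start with nitrocefin (800 uM stock); A480 kinetic read, 20 s intervals, 4 min. No-enzyme wells = negative control.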
AmpC det inh = Promiscuous and Specific Inhibitors of AmpC Beta-Lactamase (assay with detergent); P00811; purified AmpC, nitrocefin hydrolysis with detergent; Potency, µM (series often up to 28.7 µM); 71,000 tested, 0.09% active; AID 584, 2007; active = well fitted curve in the direction sought with a large enough effect; inconclusive = small, poorly fitted or top-dose-only effect
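E. coli AmpC (5.3 nM) in 20 mM phosphate pH 7.0 with 0.01% Triton X-100, preincubated 15 min RT with compound; nitrocefin (2 uL of 800 uM stock) hydrolysis followed by 480 nm absorbance every 20 s over 4 min.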
Prx2 Sm inh = Schistosoma Mansoni Peroxiredoxins (Prx2); Schistosoma mansoni peroxiredoxin 2 (Prx2); Potency, µM; AID 448, 2006; S. mansoni Prx2 activity coupled to TGR/GSH (TGR is thioredoxin glutathione reductase), NADPH fluorescence loss, qHTS; 65,000 tested, 0.07% active
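Prx2 inhibition was measured as reduced NADPH consumption when electrons flowed from NADPH through TGR and glutathione to Prx2 and H2O2. Plates were read kinetically over 8 min; enzyme reagents were held at 4 deg C during dispensing.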
A number is an active result; – = inactive; ? = inconclusive; · = not tested or not shown; [ ] = another dose, or the depositor's remark. Sampled rows, rich in hits. Any-hit rate of the full collection: about 2.4%. Unless noted, calls follow the shape of the full dose curve.

SMILES	Anthrax LT inh	AmpC inh no det	AmpC det inh	Prx2 Sm inh
Clc1ccc(-c2nnc(SCc3nc(-c4ccccc4)no3)o2)cc1	?	4µM[single pt active]	–	–
CCOC(=O)N1CCC(NC(=O)c2ccc(CS(=O)(=O)c3ccccc3C)o2)CC1	–	4µM[single pt active]	–	–
Cc1ccc(-c2nnn(CC(=O)N(c3cccc(F)c3)C(C(=O)NC3CCCC3)c3ccco3)n2)o1 (stereo unspecified)	–	13µM	–	–
CO[C@H]1COC(=O)[C@H](C)NC(=O)[C@@H](C)COC(=O)[C@H]2CCCN2C(=O)C/C=C\[C@H]1C	–[8 µM]	·	·	·
CCNc1ncc2nc(-c3cccs3)c(=O)n(CCC#N)c2n1	?	–	–	–
COc1ccc(-c2cc(C(F)(F)F)nc(N3CCN(c4ccccc4)CC3)n2)cc1OC	–	–	–	–
CCCc1cc(C(=O)Nc2sc(C)c(C)c2C(=O)OCC)no1	?	4µM[single pt active]	–	–
Cc1nc2ccccc2c2oc(C(=O)NCC3COc4ccccc4O3)cc12 (stereo unspecified)	5µM	–	–	–
CCCc1cc(C(=O)Nc2cccnc2)no1	–	4µM[single pt active]	–	–
CCNc1ncc2nc(-c3cn(C)c4ccccc34)c(=O)n(Cc3cccc(OC)c3)c2n1	?	–	–	–
Cc1ccn2cc(C(=O)Nc3ccccc3N3CCOCC3)nc2c1	?	–	–	–
CCSC1(SCC)N=C(N)C2(C#N)C(c3ccccc3)NC3=C(CCC3)C12C#N (stereo unspecified)	?	–	–	–
COc1ccc(NS(=O)(=O)c2ccc3oc(Nc4ccc5c(c4)OCCO5)nc3c2)cc1	13µM	3.2µM	–	–
CCOCCCNC(=O)CC1Oc2ccc(C)cc2NC1=O (stereo unspecified)	–	4µM[single pt active]	–	–
CCOC(=O)CSc1nnc(N)s1	?	–	–	–
Nc1ccc2cc3ccccc3cc2c1	?	2.5µM	–	·
CN1C[C@@H](CNC(=O)OCc2ccccc2)C[C@H]2c3cccc4c3c(cn4C)C[C@@H]21	?	–	–	–
CCCN(CCC)c1c([N+](=O)[O-])cc(C(F)(F)F)cc1[N+](=O)[O-]	5µM	–	–	·
COCCn1c(=O)c(-c2cc(F)cc(F)c2)nc2cnc(OCc3ccccc3)nc21	?	–	–	–
CCCc1cc(C(=O)Nc2sc3c(c2C#N)CCC3)no1	?	4µM[single pt active]	–	–
COc1cc2c(=O)n(CC3CCCO3)c(=O)n(CC(=O)Nc3ccc(F)cc3F)c2cc1OC (stereo unspecified)	–	4µM[single pt active]	–	–
CO/N=C\[C@@H](NS(=O)(=O)c1ccc(C)cc1)[C@H](C)/C=C\CC(=O)OC	–[8 µM]	·	·	·
O=C(CSc1nnc(-c2ccccc2O)o1)Oc1ccc(OCc2ccccc2)cc1	–	13µM[single pt active]	–	–
COc1ccccc1NC(=O)c1nnn(CC(=O)Nc2ccccc2)c1N	–	–	–	–
COc1ccc(C)cc1NC(=O)c1nnn(CCc2ccccc2)c1N	–	4µM[single pt active]	–	–
SMILES	Anthrax LT inh	AmpC inh no det	AmpC det inh	Prx2 Sm inh
Cc1ccc2c(c1)NC(=O)C(CC(=O)O)O2 (stereo unspecified)	–	–	–	–
CC12C=C(/C=C/c3ccc(Br)cc3)C(C)(C1)C(c1ccc(Br)cc1)CC2=O (stereo unspecified)	–[8 µM]	·	·	·
Cc1ccc(-c2cn(S(=O)(=O)c3cccc4nsnc34)nc2N)cc1	–	–	–	–
Nc1nc2c(s1)CCc1c-2cnn1-c1ccccc1	10µM	–	–	–
Oc1cc(O)cc(/C=C\c2ccc(O)c(O)c2)c1	–	–	–	–
O=[N+]([O-])c1cc(C(F)(F)F)cc([N+](=O)[O-])c1Cl	–	–	–	·
CCOC(=O)c1c(NC(=O)c2cc(C3CC3)on2)sc(C(C)=O)c1C	–	–	–	–
NC(N)=NC(N)=Nc1ccccc1 (tested in a mixture with another compound)	?	–[5.75 µM]	–[5.75 µM]	–
O=C(O)[C@@H]1CCCN1Cc1cc2ccccc2c2ccccc12	–[8 µM]	–[5.75 µM]	–[5.75 µM]	–
N#Cc1sc2nc(-c3ccccc3)cc(-c3ccco3)c2c1N	?	6.3µM	–	–
O=C(Nc1ccc(S(=O)(=O)N2CCc3ccccc32)cc1)c1ccco1	–	–	–	–
N=C(C[C@@H](O)COc1ccccc1-c1ccccc1)N1CCCCC1	?	–	–	–
CCOC(=O)CSc1nn(C)c(=S)s1	–	4µM[single pt active]	–	–
O=C(Nc1ccc2c(c1)OCO2)C1COc2ccccc2O1 (stereo unspecified)	–	–	–	·
C=C(C)[C@H]1Cc2c(ccc3c2O[C@H]2COc4cc(OC)c(OC)cc4[C@@H]2C3=O)O1	?	–	–	–
O=c1cc(-c2ccc(Cl)c(Cl)c2)[nH][nH]1	–	13µM[single pt active]	–	–
N[C@@H](Cc1cc(O)c(O)cc1O)C(=O)O	–	5µM	–	–
O=C(O)[C@@H]1[C@@H]2C[C@H]3c4[nH]c5ccccc5c4CCN3C[C@@H]2CC[C@@H]1O	?	–	–	–
O=C(NCCc1ccccc1)c1ccc(-n2cnnn2)cc1	–	–	–	–
CCOc1cc2[nH]c(=O)n(CC3CCC(C(=O)NC(C)CC)CC3)c(=O)c2cc1OCC (stereo unspecified)	–	–	–	–
Cc1cc(=O)oc2cc(NC(=O)C3COc4ccccc4O3)ccc12 (stereo unspecified)	?	10µM	–	–
Nc1c(C(=O)Nc2ccc3c(c2)OCCO3)nnn1CCc1ccccc1	?	4µM[single pt active]	–	–
Nc1nn(S(=O)(=O)c2cccc3nsnc23)cc1-c1ccc(Br)cc1	?	13µM[single pt active]	–	–
CCC/C=C(\CCC)C(NS(=O)(=O)c1ccc(C(F)(F)F)cc1)c1ccccc1 (stereo unspecified)	–	–	–	–
N#Cc1c(-c2ccccc2)cc(-c2ccco2)c(C#N)c1N	?	6.3µM	–	·
SMILES	Anthrax LT inh	AmpC inh no det	AmpC det inh	Prx2 Sm inh
N=c1n(CCO)c2ccccc2n1CCOc1ccc(Cl)cc1Cl	?	4µM[single pt active]	–	–
COc1cccc(Cn2nnc(C(=O)Nc3ccc(C)cc3)c2N)c1	–	4µM[single pt active]	–	–
CS(=O)(=O)N1CCC2(CC1)CN(c1ccccn1)C2	–	–	–	–
Cc1ccn2cc(C(=O)Nc3ccc4c(c3)OCCO4)nc2c1	7.9µM	–	–	–
COc1nc(-c2ccccc2)cc(-c2ccc(OC)c(OC)c2)n1	13µM	–	–	·
O=C1C[C@H]2OCCC=C3CN4CC[C@@]56c7ccccc7N1[C@@H]5[C@H]2[C@H]3C[C@@H]46	?	–	–	–
Cc1cccc(N2CCN(C(=O)c3cc4c(C)nc5ccccc5c4o3)CC2)c1C	10µM	–	–	–
COc1ccc(-c2nc(CS(=O)CC(=O)NCc3ccco3)c(C)o2)cc1 (stereo unspecified)	–	4µM[single pt active]	–	–
CC(=O)c1cccc(NC2c3ccccc3C(=O)N2Cc2ccc3c(c2)OCO3)c1 (stereo unspecified)	–	4µM[single pt active]	–	–
COC(=O)c1sc2nc(-c3ccco3)ccc2c1N	–	–	–	–
CCC(c1nnnn1Cc1cccs1)N1CCN(c2nc3ccccc3s2)CC1 (stereo unspecified)	10µM	–	–	–
